These results are taken from PubChem BioAssay.

Potency and affinity values are given separately. Active and inactive are the calls of the source.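 The calls were made as follows, unless noted: active = a dose-response fit showing signal loss, with half-maximal concentration no higher than twice the top tested dose; inconclusive = flat fit between 30% and 70% signal loss, or poor fit; inactive = the rest.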

The nature of the first test: viability loss in HepG2 hepatoma cells – cell-based, cherry-picks, set 2, cytotoxicity control, dose response (AID 687002). Conditions: ATP luminescence (CellTiter-Glo), 48 h; series mostly up to 26 µM; activity change, negative = cytotoxicity: at the top concentration. A general note: ATP-based viability assays read luminescence as a measure of living cells.
In the case of `Cc1cccc(C)c1NC(=O)CN(C)C(=O)C1CC1C` (stereo not given), the “activity change, negative = cytotoxicity” value is -2.09% (inactive). Regarding `CC(=O)c1sc(NC(=O)c2cc(-c3ccccc3)nn2-c2ccccc2)nc1C`, the “activity change, negative = cytotoxicity” value was 2.95% (inactive).

Turning to `Cc1ccc(N2CCN(C(CCc3ccccc3)C(=O)Nc3c(C)cccc3C)CC2)cc1` (stereo not given), the “activity change, negative = cytotoxicity” value is -2.6% (inactive).

On to `Cc1ccc(NC(=O)C2CCC(=O)N2)cc1C` (stereo not given), for which the “activity change, negative = cytotoxicity” value was -9.24% (inactive). Same read-out and setting: the value for `Cc1ccc(-n2ncc3c(SCC(N)=O)ncnc32)cc1C` was -15.8% (inactive).

In the case of `C(=Nn1cnnc1)c1ccc2c(c1)CCC2`, the “activity change, negative = cytotoxicity” value is 18.1% (inactive).

For `Cc1cccc(NC(=O)CN(C)C(=O)C2CCCC2)c1C`, the “activity change, negative = cytotoxicity” value is 11.4% (inactive).

In the case of `CC(C)NC(=O)Nc1ccc2c(c1)C(=O)N([C@@H](C)CO)C[C@H](C)[C@@H](CN(C)S(=O)(=O)c1cccs1)OCCCC[C@H](C)O2`, the “activity change, negative = cytotoxicity” value was 9.46% (inactive).

Turning to `Cc1ccc2cc(NC(=O)c3ccccc3)ccc2n1`, the “activity change, negative = cytotoxicity” value is -11% (inactive). The same measure, in the same setting: the value for `COC(=O)C1=C(C)N(Cc2ccc(Br)cc2)C(=S)NC1c1cccc(Br)c1` (stereo not given) was 13.8% (inactive); that for `O=C(C1CCOCC1)N1C[C@H]2[C@@H](c3ccccc31)[C@@H](CO)N2Cc1ccccc1Cl` was -3.75% (inactive); that for `C[C@@H]1CCCCO[C@H](CN(C)C(=O)CCCN(C)C)[C@@H](C)CN([C@H](C)CO)C(=O)c2cc(NC(=O)Cc3ccccc3)ccc2O1` was -20.4% (inactive).

For the compound `Cc1cccc(C)c1NC(=O)C1CCCCN1C` (stereo not given), the “activity change, negative = cytotoxicity” value was 1.01% (inactive). On the same count and under the same terms, the value for `O=C(Nc1ccccc1N1CCOCC1)c1cccc([N+](=O)[O-])c1` was -17.4% (inactive); that for `Cc1ccc(NC(=O)C2(N3CCC3=O)CCCCC2)cc1` was -13.1% (inactive); that for `COc1cccc(S(=O)(=O)N(C)C[C@@H]2OCc3ccccc3-c3ccccc3C(=O)N([C@@H](C)CO)C[C@@H]2C)c1` was 27.8% (inactive).

Take `C[C@@H]1CN([C@@H](C)CO)C(=O)Cc2cc(NS(=O)(=O)c3ccccc3)ccc2O[C@@H]1CN(C)Cc1ccc(Cl)c(Cl)c1`: the “activity change, negative = cytotoxicity” value is 11.8% (inactive).

Turning to `C[C@@H]1CN([C@H](C)CO)S(=O)(=O)c2ccc(-c3ccccc3)cc2O[C@H]1CN(C)C(=O)C1CCCCC1`, the “activity change, negative = cytotoxicity” value is 27.8% (inactive). As for `O=C(CN(c1ccccc1)S(=O)(=O)c1ccc(F)cc1)N1CCCCCC1`, the “activity change, negative = cytotoxicity” value is 15.3% (inactive). The same measure, in the same setting: the result for `CN1CCN(CCCNC(=O)c2ccc(/C=C3\Oc4ccccc4N(Cc4ccccc4F)C3=O)cc2)CC1` reads -4.79% (inactive); that for `C[C@@H]1CN([C@@H](C)CO)C(=O)c2cc(NC(=O)C3CC3)ccc2O[C@H]1CN(C)CC1CCCCC1`, -2.11% (inactive). On the same count and under the same terms, the result for `CO[C@@H]1CN(C)C(=O)c2ccc(NS(=O)(=O)c3ccc(Oc4ccccc4)cc3)cc2OC[C@H](C)NC[C@H]1C` reads -6.04% (inactive); that for `Cc1ccc(S(=O)(=O)N2CC[C@@H]3[C@H](CO)Nc4ccc(-c5ccccc5F)cc4[C@@H]32)cc1`, 10.3% (inactive). Still for that read-out and setting: the value for `O=C(COc1ccccc1)NCc1ccc2c(c1)OCO2` was 5.22% (inactive); that for `O=C(c1ccco1)N1N=C(c2cccs2)CC1c1cc([N+](=O)[O-])ccc1O` (stereo not given) was -1.06% (inactive).

As to `COC(=O)C1=C(C)N(Cc2ccccc2)C(=S)N[C@H]1c1ccc(Br)cc1`, the result was inactive. Turning to `C[C@H]1CN([C@@H](C)CO)C(=O)Cc2cc(N(C)C)ccc2O[C@@H]1CN(C)C(=O)Nc1ccc(C(F)(F)F)cc1`, the “activity change, negative = cytotoxicity” value was 10.3% (inactive). Consider `CC(C)CC#Cc1ccc2c(c1)O[C@H](CN(C)C(=O)C1CCC1)[C@@H](C)CN([C@@H](C)CO)S2(=O)=O`, for which the “activity change, negative = cytotoxicity” value is 2.8% (inactive). As for `Cc1ccc(NC(=S)Nc2ccc(Cl)c(Cl)c2)c(OC(F)F)c1`, the “activity change, negative = cytotoxicity” value was -8.77% (inactive). Still for that read-out and setting: the value for `CC(=O)c1sc(NC(=O)C2(F)C(F)(F)C(F)(F)C(F)(F)C(F)(F)C2(F)F)nc1C` was 18.8% (inactive); that for `CC(C)NC(=O)Nc1ccc2c(c1)CC(=O)N([C@H](C)CO)C[C@H](C)[C@@H](CN(C)C(=O)Nc1ccc3c(c1)OCO3)O2` was -1.91% (inactive). On the same count and under the same terms, the result for `CC(C)NC(=O)Nc1ccc2c(c1)C(=O)N([C@@H](C)CO)C[C@@H](C)[C@@H](CN(C)C(=O)NC(C)C)OCCCC[C@@H](C)O2` reads -11.5% (inactive); that for `Cc1cccc(NC(=S)NN(Cc2ccccc2)c2ccccc2)c1C`, -12.8% (inactive).

For the compound `N#C[C@H]1[C@@H](c2ccc(C#CCC3CCCC3)cc2)[C@@H](CO)N1C(=O)c1ccccn1`, the “activity change, negative = cytotoxicity” value is -7.57% (inactive). The same measure, in the same setting: the result for `Cc1noc(C)c1S(=O)(=O)Nc1ccc2c(c1)CC(=O)N([C@H](C)CO)C[C@H](C)[C@H](CN(C)S(=O)(=O)c1cccs1)O2` reads -5.5% [at 23.5 µM] (inactive); that for `Cc1noc(C)c1NC(=O)Nc1ccc2c(c1)C(=O)N([C@@H](C)CO)C[C@H](C)[C@H](CN(C)CC1CCCCC1)O2`, 2.49% (inactive); that for `C/C=C/c1ccc([C@@H]2[C@H]3CN(C(=O)Nc4ccc(OC)cc4)CCCCN3[C@H]2CO)cc1`, 19.5% (inactive). Still for that read-out and setting: the result for `O=C(NCCc1ccccc1)[C@@H]1[C@@H](CO)[C@@H]2Cn3c(cccc3=O)[C@H]1N2C(=O)C1CCC1` reads 5.59% (inactive).

The nature of another test: viability loss in HeLa cells – cell-based, ATP luminescence, cherry-pick samples, cytotoxicity control, dose response (AID 687004;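 active = a fitted half-maximal concentration no higher than twice the top valid tested dose, with signal falling as cells die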;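 also: 0% = neutral control median and -100% = staurosporine 10 µM control median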). Conditions: ATP luminescence (CellTiter-Glo), 48 h; series mostly up to 26 µM; activity change, negative = cytotoxicity: at the top concentration.
`Cc1cccc(C)c1NC(=O)CN(C)C(=O)C1CC1C` (stereo not given): the “activity change, negative = cytotoxicity” value is 2.97% (inactive).

As for `Cc1ccc(NC(=O)C2CCC(=O)N2)cc1C` (stereo not given), the “activity change, negative = cytotoxicity” value is 2.02% (inactive).

As to `Cc1cccc(NC(=O)CN(C)C(=O)C2CCCC2)c1C`, the “activity change, negative = cytotoxicity” value is -2.12% (inactive). In the case of `CC(C)NC(=O)Nc1ccc2c(c1)C(=O)N([C@@H](C)CO)C[C@H](C)[C@@H](CN(C)S(=O)(=O)c1cccs1)OCCCC[C@H](C)O2`, the “activity change, negative = cytotoxicity” value is -5.51% (inactive).

Take `C[C@@H]1CCCCO[C@H](CN(C)C(=O)CCCN(C)C)[C@@H](C)CN([C@H](C)CO)C(=O)c2cc(NC(=O)Cc3ccccc3)ccc2O1`: the “activity change, negative = cytotoxicity” value is 10% (inactive). In the case of `Cc1cccc(C)c1NC(=O)C1CCCCN1C` (stereo not given), the “activity change, negative = cytotoxicity” value was -1.85% (inactive). Still for that read-out and setting: the result for `O=C(Nc1ccccc1N1CCOCC1)c1cccc([N+](=O)[O-])c1` reads -6.75% (inactive).

On to `Cc1ccc(NC(=O)C2(N3CCC3=O)CCCCC2)cc1`, for which the “activity change, negative = cytotoxicity” value is 0.368% (inactive). Regarding `COc1cccc(S(=O)(=O)N(C)C[C@@H]2OCc3ccccc3-c3ccccc3C(=O)N([C@@H](C)CO)C[C@@H]2C)c1`, the “activity change, negative = cytotoxicity” value was 0.204% (inactive).

For the compound `O=C(CN(c1ccccc1)S(=O)(=O)c1ccc(F)cc1)N1CCCCCC1`, the “activity change, negative = cytotoxicity” value was -1.12% (inactive).

`C[C@@H]1CN([C@@H](C)CO)C(=O)c2cc(NC(=O)C3CC3)ccc2O[C@H]1CN(C)CC1CCCCC1`: the “activity change, negative = cytotoxicity” value was 5.15% (inactive). Regarding `CO[C@@H]1CN(C)C(=O)c2ccc(NS(=O)(=O)c3ccc(Oc4ccccc4)cc3)cc2OC[C@H](C)NC[C@H]1C`, the “activity change, negative = cytotoxicity” value was 1.65% (inactive). The same measure, in the same setting: the value for `Cc1ccc(S(=O)(=O)N2CC[C@@H]3[C@H](CO)Nc4ccc(-c5ccccc5F)cc4[C@@H]32)cc1` was 138% (inactive); that for `O=C(COc1ccccc1)NCc1ccc2c(c1)OCO2` was -1.84% (inactive). Same read-out and setting: the result for `O=C(c1ccco1)N1N=C(c2cccs2)CC1c1cc([N+](=O)[O-])ccc1O` (stereo not given) reads 5.09% (inactive).

Consider `COC(=O)C1=C(C)N(Cc2ccccc2)C(=S)N[C@H]1c1ccc(Br)cc1`, for which the outcome was inactive. As for `C[C@H]1CN([C@@H](C)CO)C(=O)Cc2cc(N(C)C)ccc2O[C@@H]1CN(C)C(=O)Nc1ccc(C(F)(F)F)cc1`, the “activity change, negative = cytotoxicity” value is 1.91% (inactive). The same measure, in the same setting: the value for `CC(C)NC(=O)Nc1ccc2c(c1)C(=O)N([C@@H](C)CO)C[C@@H](C)[C@@H](CN(C)C(=O)NC(C)C)OCCCC[C@@H](C)O2` was 12% (inactive). Still for that read-out and setting: the result for `Cc1noc(C)c1S(=O)(=O)Nc1ccc2c(c1)CC(=O)N([C@H](C)CO)C[C@H](C)[C@H](CN(C)S(=O)(=O)c1cccs1)O2` reads -6.05% [at 23.5 µM] (inactive). For `Cc1noc(C)c1NC(=O)Nc1ccc2c(c1)C(=O)N([C@@H](C)CO)C[C@H](C)[C@H](CN(C)CC1CCCCC1)O2`, the “activity change, negative = cytotoxicity” value was 6.89% (inactive).

In the case of `O=C(CC1CC1)N1[C@@H]2CN(S(=O)(=O)c3ccccc3)c3ccccc3[C@@H]2[C@@H]1CO`, the “activity change, negative = cytotoxicity” value is -0.175% (inactive). On the same count and under the same terms, the value for `O=C(NCCc1ccccc1)[C@@H]1[C@@H](CO)[C@@H]2Cn3c(cccc3=O)[C@H]1N2C(=O)C1CCC1` was -1.62% (inactive).
